Reference: PubChem BioAssay (NCI)
The panel holds about 83,000 compounds, 20% with a hit somewhere; the sample as a whole holds those more often.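 Note: values are percent growth. 100 is the growth of untreated cells, values between 100 and 0 indicate rising inhibition; between -100 and 0 indicates cell death.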 Calls of active or inactive are those of the source. How the source made its calls: active means growth percent below 10; inactive means the rest.

Legend:
Assay in all cases: NCI-60 one-dose screen, 48 h (100 = growth as untreated, 0 = no growth, -100 = all killed)
Conditions in all cases: 10 µM unless noted
DU-145 prostate = system: DU-145 prostate
K-562 leukemia = system: K-562 leukemia
MALME-3M melanoma = system: MALME-3M melanoma
MDA-MB-231 breast = system: MDA-MB-231 breast
RXF 393 renal = system: RXF 393 renal
SF-268 CNS = system: SF-268 CNS
SF-295 CNS = system: SF-295 CNS
SF-539 CNS = system: SF-539 CNS
UACC-257 melanoma = system: UACC-257 melanoma
M14 melanoma = system: M14 melanoma

Measured: growth

C(=N\Nc1nnc2n1N=C(c1ccccc1)CS2)/c1ccc(OCc2ccccc2)cc1
inactive: DU-145 prostate 104% | K-562 leukemia 57.6% | MALME-3M melanoma 125% | MDA-MB-231 breast 108% | RXF 393 renal 80.1% | SF-268 CNS 115% | SF-295 CNS 101% | SF-539 CNS 102% | UACC-257 melanoma 103% | M14 melanoma 113%

O=C1/C(=C/c2cccc([N+](=O)[O-])c2)COc2ccc(O)c(O)c21
inactive: SF-295 CNS 58.6%
active: DU-145 prostate 2.4% | K-562 leukemia 6.45% | MALME-3M melanoma -53.3% | MDA-MB-231 breast -76.9% | RXF 393 renal -81.3% | SF-268 CNS -4.32% | SF-539 CNS -89.1% | UACC-257 melanoma 3.37% | M14 melanoma -63.9%

Cn1cc(-c2nc(-c3c[nH]c4ccncc34)cs2)c2cc(F)ccc21
active: DU-145 prostate -98.1% | K-562 leukemia -53.6% | MALME-3M melanoma -88.9% | MDA-MB-231 breast -90.7% | RXF 393 renal -94.7% | SF-268 CNS -80.1% | SF-295 CNS -85.9% | SF-539 CNS -97.1% | UACC-257 melanoma -73.1% | M14 melanoma -87.3%

COc1ccc2c(c1)C(c1c[nH]c3ccccc13)(c1c[nH]c3ccccc13)CCO2
inactive: DU-145 prostate 74.6% | K-562 leukemia 29.5% | MALME-3M melanoma 88.8% | MDA-MB-231 breast 35.1% | RXF 393 renal 76.1% | SF-268 CNS 52.2% | SF-295 CNS 36.6% | SF-539 CNS 71.7% | UACC-257 melanoma 48.1% | M14 melanoma 39.7%

COc1c(O[C@@H]2OC(CO)[C@H](O)[C@H](O)C2O)cc2oc3cc(O)c(CC=C(C)C)c(O)c3c(=O)c2c1CC=C(C)C (stereo not given in full)
inactive: DU-145 prostate 104% | K-562 leukemia 68.5% | MALME-3M melanoma 104% | MDA-MB-231 breast 68.5% | RXF 393 renal 110% | SF-268 CNS 92.1% | SF-295 CNS 93.2% | SF-539 CNS 107% | UACC-257 melanoma 91.3% | M14 melanoma 86.2%

Oc1cccc2c1NCCC2
active: MALME-3M melanoma -0.428% | MDA-MB-231 breast 6.35% | SF-295 CNS 0.338%
inactive: DU-145 prostate 34.8% | K-562 leukemia 13.5% | RXF 393 renal 43.9% | SF-268 CNS 35.3% | SF-539 CNS 26.4% | UACC-257 melanoma 12.4% | M14 melanoma 31.4%

c1ccc2[nH]c(-c3ccc(-c4nccc5c4[nH]c4ccccc45)cc3)nc2c1
active: K-562 leukemia 3.52% | SF-539 CNS -40.4%
inactive: DU-145 prostate 67.4% | MALME-3M melanoma 90.4% | MDA-MB-231 breast 30.2% | RXF 393 renal 44.6% | SF-268 CNS 52.3% | SF-295 CNS 75.1% | UACC-257 melanoma 81.8% | M14 melanoma 72.8%

C[C@H]1c2ccccc2CN1CCCOc1cc2c(cc1OCC1CC1)C1(CCCC1)C(N)=N2
active: K-562 leukemia 2.69% | MALME-3M melanoma -84.7% | UACC-257 melanoma -68.1% | M14 melanoma -70.4%
inactive: DU-145 prostate 75.6% | MDA-MB-231 breast 34.5% | RXF 393 renal 34.2% | SF-268 CNS 70.6% | SF-295 CNS 55.3% | SF-539 CNS 48.1%

Nc1n[nH]c2cccc(C#Cc3cccc(C(=O)Nc4ccc(Cl)c(C(F)(F)F)c4)c3)c12
active: K-562 leukemia 6.22%
inactive: DU-145 prostate 83.6% | MALME-3M melanoma 14.9% | MDA-MB-231 breast 40.4% | RXF 393 renal 66.9% | SF-268 CNS 61.7% | SF-295 CNS 66.6% | SF-539 CNS 33.5% | UACC-257 melanoma 48.2% | M14 melanoma 23%

Clc1ccc2c(NCCCn3cnc4c(N5CCCC5)nc(Cl)nc43)ccnc2c1
inactive: DU-145 prostate 106% | K-562 leukemia 90.4% | MALME-3M melanoma 101% | MDA-MB-231 breast 89.8% | RXF 393 renal 123% | SF-268 CNS 94.4% | SF-295 CNS 101% | SF-539 CNS 99.1% | UACC-257 melanoma 102% | M14 melanoma 93.9%

[2H]C([2H])([2H])Oc1ccc(/C=C/C(=O)/C=C(O)/C=C/c2ccc(OC([2H])([2H])[2H])c(OC([2H])([2H])[2H])c2)cc1OC([2H])([2H])[2H]
inactive: DU-145 prostate 59% | K-562 leukemia 17.6% | MALME-3M melanoma 79.2% | MDA-MB-231 breast 72% | RXF 393 renal 59.4% | SF-268 CNS 67.2% | SF-295 CNS 39.5% | SF-539 CNS 65.8% | UACC-257 melanoma 84% | M14 melanoma 52.5%

N=C(N)c1ccc(-c2ccc(-c3ccccc3)s2)nc1
inactive: DU-145 prostate 92.1% | K-562 leukemia 14.5% | MALME-3M melanoma 101% | MDA-MB-231 breast 86.1% | RXF 393 renal 87.2% | SF-268 CNS 93.8% | SF-295 CNS 88% | SF-539 CNS 88.2% | UACC-257 melanoma 96% | M14 melanoma 88.7%

O=C(NCCN1CCOCC1)c1cncnc1Nc1ccc2c(ccn2Cc2ccccn2)c1
inactive: DU-145 prostate 110% | K-562 leukemia 116% | MALME-3M melanoma 102% | MDA-MB-231 breast 106% | RXF 393 renal 134% | SF-268 CNS 97.3% | SF-295 CNS 102% | SF-539 CNS 100% | UACC-257 melanoma 102% | M14 melanoma 108%

CN(C)CCCN(CCC1CCCCC1)CCC1CCCCC1
inactive: DU-145 prostate 80.9% | K-562 leukemia 26% | MDA-MB-231 breast 19.4% | RXF 393 renal 70.8% | SF-268 CNS 75.2% | SF-295 CNS 69.4% | SF-539 CNS 49.6%
active: MALME-3M melanoma -79.4% | UACC-257 melanoma -65.3% | M14 melanoma -97.2%

Cn1ccnc1C(=O)/C=C/c1ccc(C(=O)Nc2ccccc2F)cc1
active: MDA-MB-231 breast -2.25% | SF-295 CNS 6.25% | SF-539 CNS -8.53% | M14 melanoma 8.56%
inactive: DU-145 prostate 20.7% | K-562 leukemia 12.6% | MALME-3M melanoma 54.7% | RXF 393 renal 16.4% | SF-268 CNS 24.7% | UACC-257 melanoma 66.7%

Fc1ccc(/C=C/c2cc(/C=C/c3ccc(F)cc3)n(-c3cc(F)cc(F)c3)n2)cc1
inactive: DU-145 prostate 99.9% | K-562 leukemia 66.4% | MALME-3M melanoma 98.1% | MDA-MB-231 breast 101% | RXF 393 renal 112% | SF-268 CNS 102% | SF-295 CNS 93.5% | SF-539 CNS 103% | UACC-257 melanoma 106% | M14 melanoma 87.7%

COc1ccc(/C=C/C(=O)c2ccc(-n3cc(CN4CCN(c5cc6c(cc5F)c(=O)c(C(=O)O)cn6C5CC5)CC4)nn3)cc2)cc1
inactive: DU-145 prostate 83.2% | K-562 leukemia 42.6% | MALME-3M melanoma 66.2% | MDA-MB-231 breast 67.2% | RXF 393 renal 64.2% | SF-268 CNS 56% | SF-295 CNS 94.9% | SF-539 CNS 50.8% | UACC-257 melanoma 78.7% | M14 melanoma 59%

CO[C@H]1CC(c2ccc[nH]2)=N[C@]12O[C@@H](C)C[C@@H]1CCCCCCCc3ccc([nH]3)[C@H]12
inactive: DU-145 prostate 30.3% | K-562 leukemia 21.3% | MDA-MB-231 breast 14.1% | RXF 393 renal 52.7% | SF-268 CNS 48.6% | SF-295 CNS 17.4% | SF-539 CNS 20% | UACC-257 melanoma 13.2% | M14 melanoma 13.2%
active: MALME-3M melanoma -14.5%

O=C1N/C(=N/N=C(c2ccccc2)c2ccccc2)S/C1=C\c1ccc(Br)cc1
inactive: DU-145 prostate 107% | K-562 leukemia 89.6% | MALME-3M melanoma 97.7% | MDA-MB-231 breast 94.6% | RXF 393 renal 107% | SF-268 CNS 99.3% | SF-295 CNS 96.1% | SF-539 CNS 110% | UACC-257 melanoma 83.5% | M14 melanoma 91.8%

c1ccc(Cn2cc3c(c2)-c2nc(Nc4ccccc4)ncc2CC3)cc1
inactive: DU-145 prostate 83.2% [100 µM] | K-562 leukemia 108% [100 µM] | MALME-3M melanoma 83.5% [100 µM] | MDA-MB-231 breast 65.2% [100 µM] | RXF 393 renal 48.6% [100 µM] | SF-268 CNS 76.9% [100 µM] | SF-295 CNS 57.6% [100 µM] | SF-539 CNS 64.3% [100 µM] | UACC-257 melanoma 98.2% [100 µM] | M14 melanoma 92.9% [100 µM]

CNC(=O)c1cc(Oc2ccc3nc(NC(=O)c4cc(C(F)(F)F)cc(C(F)(F)F)c4)sc3c2)ccn1
inactive: DU-145 prostate 27.5% | K-562 leukemia 13.3% | SF-268 CNS 23.6% | SF-539 CNS 19.1% | M14 melanoma 22%
active: MALME-3M melanoma 2.93% | MDA-MB-231 breast 8.74% | RXF 393 renal -3.77% | SF-295 CNS 3.03% | UACC-257 melanoma 0.459%

Cc1c(-c2cnc3ccc(Cl)cc3c2C(=O)O)nnn1-c1ccc(Cl)cc1
inactive: DU-145 prostate 114% | K-562 leukemia 101% | MALME-3M melanoma 99.6% | MDA-MB-231 breast 85.8% | RXF 393 renal 122% | SF-268 CNS 111% | SF-295 CNS 97.7% | SF-539 CNS 99.6% | UACC-257 melanoma 95.9% | M14 melanoma 69.8%
